# From PubChem BioAssay AID1508600 (Functional Genomics Laboratory (NCATS/FGL), 2020)
# Among all 53,000 sequences or so, about 3,700 (7%) were called active. The full list was thinned out, with actives kept by preference. Unmarked numbers belong to inactive results.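 The calls were made as follows: active = gene knockdowns whose robust z-score for IL-1 alpha signal is at least 2 or at most -2, so actives lie on both sides; inactive = the rest.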
# Assay: Components of the Cytosolic LPS Sensing Pathway: Gene Identification via Genome-wide siRNA Screen;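 also: robust z of the log signal after scaling to non-targeting control siRNA wells of the plate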
# Details: RAW264.7 macrophages, IL-1a HTRF, actives lie on both sides, screened at 100 nM (by protocol), cells primed 5 h with Pam3CSK4 first
# Method in brief: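 Three distinct siRNAs per gene were tested singly at 100 nM in RAW264.7 macrophages. Following Pam3CSK4 priming and 24 hour LipidA transfection, IL-1a secretion was read by HTRF.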
row,Sequence,z-score
1,GCCGUAAGCUAGGAUCUGGTT against 1700065D16Rik,0.787
2,GGUAAUGUACCUAAUAUUGTT against Cnn1,0.307
3,GGUACGGUGUUUUGGAUACTT against Fam174a,0.00664
4,GCUAUGUGUACAGCUGCUGTT against Vmn1r62,0.21
5,GCAUGUUUAGAACUAGCUCTT against Zfp87,0.76
6,GGCUGACUCGCUUUCACCATT against Efna2,0.522
7,CCCUCAAAUAACAUCCAGGTT against Sh3d21,-1.93
8,GGAGGACAACAGCAAAACATT against Atoh1,-1.01
9,GCUAGACCUCACUGUUUUUTT against Sprr2i,1.03
10,CGAUACCCAACUGUUGAAATT against Ap5m1,1.12
11,GCUCUACUGCUUCCUUGUUTT against Olfr229,-0.338
12,GCACCCAAACUUAAAAUAGTT against Spink10,-0.69
13,GCUCAUGCAUGGCUGUACATT against Gbp9,0.603
14,GCUCGAGAAGAGUUUGUUATT against 1700030J22Rik,0.933
15,GGGUGGACCUUCGGAAUUATT against Mrpl23,1.52
16,GGAGAUUGUGGAAAUGCUUTT against Skiv2l,0.459
17,GGUAACAUCUAUAUAUCACTT against Rb1,1.56
18,GGGAUAUCUAAUCAAAACCTT against St8sia5,-0.131
19,GCCCUUUGGAAGAAUACUCTT against Golt1b,-1.12
20,GGCCAUUCUUUGUCACCCATT against Os9,-2.87 (active)
21,GGAGCCAAGUGUGAUUACATT against Pias3,6.29 (active)
22,GGCGAAGGAGAAGAAUUAATT against Rhox5,0.352

row,Sequence,z-score
1,GGAAAGAAUUGAAUACUCGTT against Gpr89,-0.279
2,GUUACUACAACAGCUACUATT against Krtap19-4,-2.37 (active)
3,CCACAAAGGAAUUCAUGAGTT against Dhx16,-1.41
4,GGCGUGCGAUAACACGCAATT against Med18,1.05
5,GGUGAAGAAAGUCAAGAAGTT against Spi1,-2.46 (active)
6,GGCUGCUUUACUGAAGUAATT against C2cd6,1.29
7,GCAAUUCAGCUUAUAAGCATT against Mterf2,-2.79 (active)
8,GGUUAUUACGUAGUUGGUATT against Cd46,0.683
9,GCCAUAGAAGUAGAAGUAGTT against Rbmx2,-2.29 (active)
10,CGAAAAGGUGGACUUUUAGTT against Rnf4,-0.545
11,GCCUAUUGGCCUGAUAUGUTT against Gpr141b,0.173
12,CGCACACAGUCGUAUGUACTT against Ryr1,-1.21
13,GCUUUUCGGAGCUCUAUAUTT against Sipa1,-2.23 (active)
14,GGGACAGCUUUUGUGACUCTT against Raver1,-2.16 (active)
15,GGAGUUAGAAUUGAACCUUTT against Mr1,-1.49
16,GGCCAUGGUUUCAAAAACATT against Rspo2,-1.33
17,CCUAUUUGUAGGUGAUGUUTT against B3gnt7,-0.445
18,GGUAACUGGUGUCAUUUAATT against Zfp474,0.619
19,CCCUUUCGACAGAUUAGACTT against Zfp69,-1.23
20,CCUCCUGACCUUAAUCUUGTT against P2rx1,0.507
21,GGAAUCUCCACCAUACAGGTT against Vmn1r26,-0.263
22,GGAUCUUUCGUGUGGAAAATT against Atf7ip,0.87

row,Sequence,z-score
1,GGACAACACAUUUGUGCUCTT against Sh2b2,0.209
2,GGAAUUUUCUCGAUUUCACTT against Pde6b,1.13
3,GGCACCUACAUCCUUAUUGTT against Ptprn,-0.16
4,GGCAGAUGAUGGUCCAUGCTT against Tfpi,-1.63
5,GGUGCUACCUCUAGAUAUUTT against Utp3,1.96
6,CGCCUUCAUAAUGUAGUUGTT against Defb37,0.601
7,GGCUGUCACCCUACAUGACTT against Uba1,0.0469
8,CCAGGAGGAUACAAUCCCUTT against Rgs3,-3.38 (active)
9,GCUAGGUCAGGGAGUUUUATT against Exosc2,3.33 (active)
10,GGGAUACCCGGCGUAAUCUTT against Col4a2,1.31
11,CCAUCAAUUGGAAAUCUUUTT against Tnn,-1.01
12,GGGAGAAAUGCAAAUAUUUTT against Mbnl2,-0.37
13,CCAGUAAACCGAGACCAUUTT against Nsfl1c,2.02 (active)
14,GGAGAAGGGCCUGAAGUAUTT against Lsm5,-1.77
15,GCCCUCACAGCCAGAAUUGTT against Pram1,-2.15 (active)
16,GCUUUGACUGGAAUGACGGTT against Pex7,-2.2 (active)
17,CGGAAGCCUCCACAAAUAATT against Apba1,0.0959
18,GGCAUGUGGUUGAAGGCCUTT against Fank1,-0.337
19,GGUUGUGAGCUAACAAUGGTT against B430209F14Rik,1.25
20,GGAUGGUCUGCUAUUACAUTT against Phf7,0.832
21,GGUUUGAAUGAAUUCAAGGTT against 6030452D12Rik,0.785
22,CGGUGGUCACUGUGAAAUGTT against Nr1h5,0.0152

row,Sequence,z-score
1,GGCUUCAUUCUUGUCCUCCTT against Reg3b,-0.105
2,GCAUCUUAACACAUGUAAATT against Zfp369,-0.834
3,GGUUUUGUCACCAUAGCCATT against 3110040N11Rik,-0.762
4,GCCAGAGGAUAACCUAUCGTT against Dsg4,-0.254
5,GGACAGCUCUCUUUAGUCUTT against Erf,-1.78
6,CGCAUACAUCAGGUCACUATT against Katnb1,-0.74
7,GCUAUUGGGACUUAGAACATT against Slc26a9,0.191
8,GGACCAGUUUAUCCAGCACTT against Mc3r,-0.699
9,CGUGUUUGAUCACUACUCUTT against Tnfaip8l2,-0.593
10,CCCAAUGAUCCUAACCAUUTT against Zfp459,-1.08
11,GGGUGACAUGGUGACCAUCTT against Matk,3.54 (active)
12,GGCAGACAUAAGGCUUUCUTT against Olfr1056,-0.754
13,GGACAAAAUUGAACACAAGTT against Pogz,2.86 (active)
14,GCCUAAUGCCAACUCACAATT against Samd7,-1.49
15,GGAAUUUGUGGAAACAGGATT against Tnfaip3,-0.441
16,GGAUAAGGUAAUCUCGGUATT against Olfr710,-0.472
17,GACUCUAAACCUAGCAGCGTT against Basp1,-2.34 (active)
18,GCCUUCCACUACCUUACGUTT against Kcnk3,0.067
19,GGACUUCUACCCAGCGAUATT against P3h4,-0.536
20,CCCGCUUGUUCUGAUGAUATT against 2310039H08Rik,-2.26 (active)
21,CCUAUAAGUGAACUGUGAUTT against Aig1,-0.71
22,CGCAAUGUAUGAUUCAAUGTT against Mogat1,1.76

row,Sequence,z-score
1,GGAUUAGACUGUCUUCAGCTT against Rnf144a,-0.496
2,GGAAUUCUUGAAGAUUCCCTT against Ptpn7,0.884
3,GGAGGCUAUCAGAAGCAUCTT against C130021I20Rik,0.762
4,GGAUUGUGCAGAGCAUCUGTT against Card14,-1.45
5,GCUGUACAGUCAAUACCUGTT against Abhd17a,1.2
6,GAAAAGAGUUUCCACGAGATT against Il19,0.0645
7,GGGAUGCUUUGUUGCUGUUTT against Olfr836,0.296
8,GGACCAGUUACUUUAACAUTT against Pkdrej,0.555
9,GCUUUCUUAGCAUUAAAUCTT against Zkscan3,-0.274
10,GCACAUUUGGACAACCAAUTT against AU018091,-0.973
11,GCAUAUAAUGUCUAACUCGTT against Eml4,-0.0328
12,GGAAGAACAUUGUUACCUGTT against Svep1,1.1
13,GGAGACUCUCACCUAUCAUTT against Doc2g,-0.458
14,GGAAAACACCUACCUGUGGTT against Slc25a3,-1.48
15,GGAUUUCUUCUUAUGAUGATT against Khnyn,-1.21
16,GGACGAACAGUAUUAUACUTT against Lhx5,2.11 (active)
17,GGGAAGGCUGAAUGACUGCTT against Vamp5,0.257
18,GCAAAGUUGGUGACGUGAUTT against Pole2,-2.15 (active)
19,GGAAGUGAUUCUGCUAUGUTT against Cenpn,-1.69
20,CGUGGUACACUGAAGACUUTT against Mmp1a,2.3 (active)
